Assay outcomes from PubChem.
Many of the other results were omitted from the sample, so hits are more common in it than they were.
ERp5 block = inhibitors of human ERp5 | Q15084 | ERp5 insulin aggregation, absorbance 650 nm, 90 min | inhibition, % at 9.99 µM | 350,000 compounds, 0.05% hits;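 active means mean replicate inhibition above about 25%, with every replicate also reaching it, limit read from the data, passing the limit was not always enough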
PDI turbidity = inhibitors of human protein disulfide isomerase | PDI insulin aggregation turbidity, A650, 90 min | 350,000 compounds, 0.052% hits | inhibition, % at 10 µM;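 active means mean inhibition across replicates of 30% or more, whatever share of single replicates reach that level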
HDAC3 inhib = human HDAC3 inhibition; O15379; recombinant HDAC3, fluorogenic peptide/trypsin coupled, fluorescence; inhibition, % at 8.3 µM; 320,000 compounds, 0.15% hits; AID 2718; in the data active means inhibition above about 26%, passing the limit was not always enough
SIRT5 block = sirtuin-5 (human) deacylase inhibition | 330,000 compounds, 1.1% hits | inhibition, % at 15 µM | Purified SirT5, succinyl-peptide AMC, trypsin-coupled fluorescence | Q9NXA8; in the data active means inhibition above about 15%
Target sequence (Q9NXA8 whole entry, looked up): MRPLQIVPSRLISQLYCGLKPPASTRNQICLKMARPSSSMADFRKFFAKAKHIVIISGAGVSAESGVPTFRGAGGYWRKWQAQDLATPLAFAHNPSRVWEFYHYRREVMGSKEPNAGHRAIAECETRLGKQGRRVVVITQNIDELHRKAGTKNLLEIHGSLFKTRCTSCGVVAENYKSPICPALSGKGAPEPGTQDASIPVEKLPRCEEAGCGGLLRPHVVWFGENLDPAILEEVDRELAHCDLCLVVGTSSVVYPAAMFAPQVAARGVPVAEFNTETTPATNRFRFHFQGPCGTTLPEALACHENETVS
ERAP1 HTS inh = ERAP1 (human) enzyme inhibition; Q9NZ08; recombinant ERAP1, Leu-AMC fluorescence, 60 min; inhibition, % at 10.7 µM; 340,000 compounds, 0.15% hits; AID 652197;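 active means mean replicate inhibition of at least 30%, or all replicates individually reaching that 30% level; inactive means mean below 30% and not every replicate reaching it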;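 further: 0% = neutral control wells and 100% = L-leucinethiol positive control wells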
* = called active by the depositor; u = inconclusive; x = no result shown; ! = a repeat was not active.

SMILES	ERp5 block	PDI turbidity	HDAC3 inhib	SIRT5 block	ERAP1 HTS inh
C[C@@H]1CN([C@H](C)CO)C(=O)c2cccc(N(C)C)c2O[C@H]1CN(C)Cc1ccc(-c2ccccc2)cc1	-1	x	x	9	6
C[C@@H]1CN([C@@H](C)CO)C(=O)c2cccc(NS(=O)(=O)c3cn(C)cn3)c2O[C@H]1CN(C)Cc1ccc(C(F)(F)F)cc1	1	x	x	21*	2
Cc1ccc(S(=O)(=O)N(C)C[C@@H]2Oc3ncc(C#Cc4ccccc4)cc3C(=O)N([C@H](C)CO)C[C@@H]2C)cc1	0	x	x	16*	-1
Cc1ccc(S(=O)(=O)Nc2ccc3c(c2)C(=O)N([C@@H](C)CO)C[C@@H](C)[C@@H](CN(C)C(=O)CCC(F)(F)F)OCCCC[C@H](C)O3)cc1	2	x	x	5	-2
Cc1ccc(C(=O)NCCN2C3=NC[C@@H](Cc4ccccc4)N3C[C@H]2Cc2ccc(O)cc2)cc1Br	-1	1	3	0	-13
C[C@@H](NC(=O)C[C@H]1CC[C@H](NC(=O)C2CC2)[C@H](CO)O1)c1ccccc1	-2	x	x	2	0
O=C(Cc1ccccc1)Nc1ccc(C(=O)NCc2ccccc2)cc1	1	-3	12	-1	1
Cc1ccc(C(=O)CSc2nc(O)cc(=O)[nH]2)cc1C	-3	-3	30*	-1	-1
Cc1ccc(C2=C(CC(=O)O)C(=O)CC2)cc1	x	-2	-3	x	x
CCNC(=O)[C@@H]1[C@@H](CO)[C@@H]2Cn3c(ccc(-c4ccc(F)cc4)c3=O)[C@@H]2N1Cc1cc(F)ccc1F	-6	x	x	6	0
CC(C)n1c(=O)[nH][nH]c1=S	2	-2	u	-2	85*
Cc1ccc(S(=O)(=O)Nc2cccc3c2O[C@H](CN(C)S(C)(=O)=O)[C@H](C)CN([C@H](C)CO)C3=O)cc1	3	x	x	2	6
O=C(O)CC1S/C(=N/N=C/C2CC=CCC2)NC1=O (stereo not drawn)	-6	11	-2	112*	2
C[C@@H]1CN([C@@H](C)CO)C(=O)c2cccc(NC(=O)c3cnccn3)c2O[C@@H]1CN(C)Cc1ccc(Cl)c(Cl)c1	1	x	x	x	-2
C#CCOCCOCCOCCNc1nc(N2CCN(C(=O)[C@H](CCCCN)n3cc(CC(C)O)nn3)CC2)nc(N2CCN(C(=O)[C@H](Cc3ccc(O)cc3)n3cc(CCO)nn3)CC2)n1 (stereo partly drawn)	-1	14	x	x	-4
Cc1nn(C(=O)c2ccccc2)c2c1C(=O)CC(C)(C)C2	x	-7	91*	x	x
COc1ccc(C#Cc2ccc([C@@H]3[C@@H](CO)N4C(=O)CN(C(=O)c5cccnc5)C[C@H]34)cc2)cc1	12	x	x	4	2
COc1ccc(C(=O)N2C[C@@H]3[C@H](c4ccccc42)[C@H](CO)N3Cc2ccccc2)cc1	-3	x	x	10	1
O=C1CN(S(=O)(=O)c2ccccc2)C[C@@H]2[C@H](c3ccc(C#Cc4ccccc4)cc3)[C@H](CO)N12	2	x	x	25*	-1
CC(C)=NNc1nc2c(c(=O)[nH]c(=O)n2C)n1CCc1ccccc1	0	7	-8	37*	-4
Cc1noc(C)c1NC(=O)N(C)C[C@@H]1OCCCC[C@H](C)Oc2ccc(NS(=O)(=O)c3c(C)noc3C)cc2C(=O)N([C@H](C)CO)C[C@@H]1C	4	x	x	-1	-2
CN(C1=NC(=O)C(CC(=O)Nc2ccc(Br)cc2)S1)c1ccc(O)cc1 (stereo not drawn)	x	61*	0	x	x
CCc1ccc(-c2cc(C)no2)cc1S(=O)(=O)Nc1cc(C)ccn1	4	-11	-1	32*	0
Cc1ccc(N=C2C(=O)Nc3ccc(Br)cc32)cc1	-6	-3	4	15*	2
O=C(O)CCS(=O)(=O)c1cccc2cccnc12	x	-1	4	x	x
SMILES	ERp5 block	PDI turbidity	HDAC3 inhib	SIRT5 block	ERAP1 HTS inh
Cc1ccc(-c2ccc([C@@H]3[C@@H](CO)N4CCCCN(S(=O)(=O)c5cccc(C)c5)C[C@H]34)cc2)cc1	-4	x	x	23*	1
CCCc1nn(-c2cc(Cl)ccc2OC)c2c1C(=O)CC(C)(C)C2	-2	13	3	3	-7
C[C@H]1CN([C@@H](C)CO)C(=O)Cc2cc(NS(=O)(=O)c3cccs3)ccc2O[C@@H]1CN(C)Cc1ccc(C(F)(F)F)cc1	4	x	x	7	0
Cc1cccc(-c2ccc([C@@H]3[C@@H](CO)N4C(=O)CN(S(=O)(=O)c5cccc(F)c5)C[C@@H]34)cc2)c1	1	x	x	20*	0
CS(=O)(=O)c1ccc(C(=O)OCc2nnc(-c3ccc(Cl)cc3)o2)cc1[N+](=O)[O-]	x	89*	-3	x	x
C[C@@H]1CN([C@H](C)CO)C(=O)c2cccc(NS(=O)(=O)c3cccs3)c2O[C@H]1CN(C)Cc1ccccc1	4	-1	-2	26*!	1
CC(=O)Nc1ccc(N/C=C2/CCCC2=O)cc1	5	-2	4	0	x
Cc1ccc(S(=O)(=O)N(C)C[C@@H]2OCCCC[C@H](C)Oc3ccc(NS(=O)(=O)c4ccccc4)cc3C(=O)N([C@H](C)CO)C[C@H]2C)cc1	3	x	x	18*	3
COc1ccc(S(=O)(=O)Nc2ccc3c(c2)C(=O)N([C@H](C)CO)C[C@H](C)[C@@H](CN(C)S(=O)(=O)c2ccc(Cl)cc2)OCCCC[C@H](C)O3)cc1	3	x	x	0	0
COCCCNc1ncnc2c1sc1nc(-c3ccco3)c3c(c12)CC(C)(C)OC3	0	-2	8	19*	x
COc1ccccc1NC(=O)N(C)C[C@@H]1Oc2cc(Br)ccc2S(=O)(=O)N([C@H](C)CO)C[C@H]1C	1	x	x	0	-1
O=c1c(O[C@@H]2O[C@H](CO)[C@@H](O)[C@H](O)[C@H]2O)c(-c2ccc(O)cc2)oc2cc(O)cc(O)c12	x	37*	7	x	x
C[C@H](CO)N1C[C@H](C)[C@H](CN(C)C(=O)CCCN(C)C)OCc2cn(nn2)CCCC1=O	-2	x	x	17*	-1
O=C(CCN1C(=O)/C(=C\c2ccccc2)SC1=S)NCCCN1CCOCC1	26*	4	0	4	7
